The record followed here is PubChem BioAssay.

The source made the active and inactive calls.

Assay [1] in a line: optical density shifts of acrAB sulA E. coli – strain DRC41, OD650, 48 h, E. coli filamentation inducer project, primary screen (AID 1152).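 Note: E. coli MC1000 strain DRC41 lacking acrAB efflux pump and sulA.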 The settings on record: higher = more signal, called active from +8 up or from −8 down.
A short description of assay [2]: probe aLefty1 binding on compound microarray – biochemical, small-molecule microarray, 635/667 nm fluorescence, primary screen (AID 1153).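 Note: score merges spot fluorescence with signal-to-noise ratio from the scanned slide images.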 To be noted: higher = more signal.
Assay [3] in a line: plasmodial surface anion channel blockers, osmotic lysis – cell-based, P. falciparum Indochina, OD700, 1 h, primary screen (AID 1154). To be noted: P. falciparum Indochina infected RBC osmotic lysis, higher = more signal, called active from +8 up or from −8 down.
Assay [4] in a line: plasmodial surface anion channel blockers, osmotic lysis – cell-based, P. falciparum Indochina, OD700, 2 h, primary screen (AID 1155).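 Note: lysis reports solute entry through the parasite surface anion channel PSAC.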 The settings on record: P. falciparum Indochina infected erythrocytes, higher = more signal, called active from +8 up or from −8 down.
The nature of assay [5]: changes in parasitized red cell lysis, either direction – P. falciparum Indochina, OD700, 3 h, PSAC antagonist project, primary screen (AID 1156). To be noted: P. falciparum-infected erythrocytes, osmotic lysis, higher = more signal, called active from +8 up or from −8 down.
The nature of assay [6]: plasmodial surface anion channel blockers, osmotic lysis – cell-based, P. falciparum Indochina, OD700, 18 h, primary screen (AID 1157). To be noted: P. falciparum Indochina infected erythrocytes, osmotic lysis OD700, 18 h; higher = more signal, called active from +8 up or from −8 down.
Assay [7] in a line: S6 kinase pathway phospho-S6 level changes – cell-based, A549, cytoblot, luminescence, serum-stimulated, primary screen (AID 1158).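 Note: serum-stimulated A549 lung adenocarcinoma cells; signal is phosphorylated S6 detected by cytoblot immunostaining with HRP secondary.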 To be noted: 5 h, higher = more signal.
The target of assay [8] is NADPH oxidase 2 (Homo sapiens) (UniProt P04839). The assay can be described thus: compounds shifting NOX2 Amplex Red fluorescence – cell-based, HEK293-NOX2, PMA-stimulated, NOX inhibitor project, primary screen (AID 1159). Note: test concentration not given here. To be noted: 45 min, higher = more signal, called active from +8 up or from −8 down.
Sequence of NADPH oxidase 2 (Homo sapiens) (P04839 whole entry, looked up): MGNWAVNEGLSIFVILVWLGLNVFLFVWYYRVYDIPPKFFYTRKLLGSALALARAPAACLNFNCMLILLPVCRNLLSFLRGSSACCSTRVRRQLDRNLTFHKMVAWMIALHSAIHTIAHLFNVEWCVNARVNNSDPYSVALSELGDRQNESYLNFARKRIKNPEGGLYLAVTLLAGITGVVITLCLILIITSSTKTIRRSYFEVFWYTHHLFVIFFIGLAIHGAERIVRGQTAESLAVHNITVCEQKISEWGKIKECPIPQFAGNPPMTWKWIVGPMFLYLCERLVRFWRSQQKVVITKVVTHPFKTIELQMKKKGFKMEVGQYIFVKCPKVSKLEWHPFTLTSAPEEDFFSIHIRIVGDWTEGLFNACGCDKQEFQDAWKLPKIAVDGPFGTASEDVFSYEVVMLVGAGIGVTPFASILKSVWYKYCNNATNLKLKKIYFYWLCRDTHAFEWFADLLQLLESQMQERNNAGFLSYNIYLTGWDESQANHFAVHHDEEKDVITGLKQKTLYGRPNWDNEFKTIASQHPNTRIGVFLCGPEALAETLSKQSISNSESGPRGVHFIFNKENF
In assay [9] the target is NADPH oxidase 4 (Homo sapiens) (UniProt Q9NPH5). The assay can be described thus: compounds shifting NOX4 Amplex Red fluorescence – cell-based, HEK293-NOX4, tetracycline-induced, NOX inhibitor project, primary screen (AID 1160). To be noted: HEK293-NOX4, Amplex Red H2O2 fluorescence, 45 min; higher = more signal, called active from +8 up or from −8 down.
Sequence of NADPH oxidase 4 (Homo sapiens) (Q9NPH5 whole entry, looked up): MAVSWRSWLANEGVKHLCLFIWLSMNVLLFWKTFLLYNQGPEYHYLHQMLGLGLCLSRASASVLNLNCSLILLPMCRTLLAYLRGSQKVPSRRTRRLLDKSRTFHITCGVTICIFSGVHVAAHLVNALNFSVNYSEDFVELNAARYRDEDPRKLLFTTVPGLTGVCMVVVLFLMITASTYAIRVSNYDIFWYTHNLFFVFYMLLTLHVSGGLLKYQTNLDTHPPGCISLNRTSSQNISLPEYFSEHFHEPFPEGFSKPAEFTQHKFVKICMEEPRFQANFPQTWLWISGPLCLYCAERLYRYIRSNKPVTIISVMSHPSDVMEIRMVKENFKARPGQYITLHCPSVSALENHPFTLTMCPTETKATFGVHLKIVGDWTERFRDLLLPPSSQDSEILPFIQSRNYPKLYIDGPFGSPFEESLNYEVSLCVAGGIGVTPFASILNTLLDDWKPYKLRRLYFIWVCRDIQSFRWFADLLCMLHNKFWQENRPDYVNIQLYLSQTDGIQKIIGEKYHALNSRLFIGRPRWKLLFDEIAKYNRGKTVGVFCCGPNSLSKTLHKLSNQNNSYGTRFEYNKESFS
In assay [10] the target is NADPH oxidase 5 (Homo sapiens) (UniProt Q96PH1). The assay can be described thus: compounds shifting NOX5 Amplex Red fluorescence – cell-based, HEK293-NOX5, NOX inhibitor project, primary screen (AID 1161). To be noted: HEK293-NOX5, ionomycin, 45 min, higher = more signal.
Sequence of NADPH oxidase 5 (Homo sapiens) (Q96PH1 whole entry, looked up): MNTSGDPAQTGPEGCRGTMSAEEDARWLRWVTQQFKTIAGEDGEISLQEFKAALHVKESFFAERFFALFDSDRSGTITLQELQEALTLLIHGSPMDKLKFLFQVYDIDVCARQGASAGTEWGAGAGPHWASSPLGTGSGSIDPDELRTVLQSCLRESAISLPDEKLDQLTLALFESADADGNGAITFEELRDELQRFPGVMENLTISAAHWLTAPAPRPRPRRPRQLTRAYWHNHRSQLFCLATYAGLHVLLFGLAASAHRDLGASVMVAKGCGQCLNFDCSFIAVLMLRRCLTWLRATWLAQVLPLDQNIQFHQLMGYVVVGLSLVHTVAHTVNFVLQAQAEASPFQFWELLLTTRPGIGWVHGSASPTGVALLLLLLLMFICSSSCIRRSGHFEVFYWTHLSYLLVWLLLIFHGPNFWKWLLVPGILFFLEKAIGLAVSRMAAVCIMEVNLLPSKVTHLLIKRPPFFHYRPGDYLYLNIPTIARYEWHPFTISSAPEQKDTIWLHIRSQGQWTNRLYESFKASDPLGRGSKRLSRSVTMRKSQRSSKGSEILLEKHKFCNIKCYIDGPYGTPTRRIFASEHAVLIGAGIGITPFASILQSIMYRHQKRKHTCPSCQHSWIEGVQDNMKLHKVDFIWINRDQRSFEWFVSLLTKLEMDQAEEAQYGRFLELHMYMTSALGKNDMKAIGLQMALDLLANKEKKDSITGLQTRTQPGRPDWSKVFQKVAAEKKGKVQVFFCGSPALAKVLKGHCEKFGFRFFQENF

In the case of `O=C1O[C@H](c2ccccc2)[C@H](c2ccccc2)N2[C@H]1[C@@H](C(=O)N1CCN(c3ncccn3)CC1)[C@]1(C(=O)Nc3ccc(C#CC4(O)CCCCCC4)cc31)[C@H]2c1ccc(OCCO)cc1`, the z-score in assay [1] is -0.735 (inactive); in [3], 8.14 (active); in assay [4] it was 2.41 (inactive); in [5], 1.76 (inactive); in assay [6], 1.33 (inactive); in [7], -0.274. In addition, the z-score in [8] is 1.28 (inactive); in [9], 1.11 (inactive); in assay [10] it was 1.35. For the same compound, in assay [2], the composite z-score was found to be 1.66.
Consider `CCOC(=O)C[C@H]1[C@H](OC(=O)c2ccc(C(=O)c3ccccc3)cc2)[C@@H](NC(=O)Cc2ccc(OC)cc2)c2cc(OCCCO)ccc2N1C(=O)c1ccccc1`, for which the z-score in assay [1] is -0.915 (inactive); in assay [3], 2.41 (inactive); in assay [4] it was -0.431 (inactive); in assay [5], -0.937 (inactive); in assay [6], 0.384 (inactive); in [7], -0.408. Besides, the figures for the z-score in assay [8], in [9] and in assay [10] were -1.25 (inactive), 1.16 (inactive) and 0.303, respectively. In addition, the composite z-score in assay [2] was -0.0762.
On to `CCOC(=O)[C@H]1[C@@H]2C(=O)N3CCC[C@H]3[C@H](O[Si](C(C)C)(C(C)C)C(C)C)[C@H]2C=C2CCN(S(=O)(=O)c3ccc(C)cc3)C[C@H]21`, for which the z-score in assay [1] was -1.12 (inactive); in assay [3], 5.55 (inactive); in assay [4], 1.24 (inactive); in [5], 0.216 (inactive); in assay [6] it was 1.02 (inactive); in assay [7] it was 0.582. Besides, the z-score was 0.163 (inactive) in assay [8], -0.264 (inactive) in assay [9] and 1.69 in [10]. Besides, the composite z-score in assay [2] is -0.202.
On to `CCOC(=O)C[C@H]1[C@H](OC(=O)Cc2ccc3c(c2)OCO3)[C@@H](NC(=O)Cc2ccc(OC)cc2)c2cc(OCCCO)ccc2N1C(=O)c1ccc2ccccc2n1`, for which the z-score in [1] is 2.96 (inactive); in [3], 3.63 (inactive); in assay [4], -0.486 (inactive); in [5], -1.03 (inactive); in [6], -1.01 (inactive); in [7], 1.29. Moreover, the z-score in [8] is -1.03 (inactive); in assay [9], 1.04 (inactive); in assay [10] it was 1.05. The same compound yielded a composite z-score in assay [2] of 0.0889.
Consider `O=C(NCC(F)(F)F)[C@@H]1c2ccccc2C(=O)N(Cc2ccc(OC(F)(F)F)cc2)[C@H]1c1ccc(CO)cc1`, for which the z-score in assay [1] is 0.484 (inactive); in assay [3], 0.926 (inactive); in assay [4] it was -0.137 (inactive); in [5], 1.44 (inactive); in assay [6], 0.376 (inactive); in [7] it was -0.323. The z-score was -0.759 (inactive) in [8], -0.889 (inactive) in assay [9] and -0.263 in assay [10]. For the same compound, in assay [2], the composite z-score was -0.252.
In the case of `O=C1O[C@H](c2ccccc2)[C@H](c2ccccc2)N2[C@H]1[C@@H](C(=O)O)[C@]1(C(=O)Nc3ccc(C#CC4=CCCCC4)cc31)[C@H]2c1ccc(O)cc1`, the z-score in assay [1] was -1.14 (inactive); in assay [3], -2.37 (inactive); in assay [4], -0.921 (inactive); in [5], -10.4 (active); in assay [6], -0.451 (inactive); in assay [7], -0.497. For the same compound, the z-score in [8] was 1.62 (inactive); in assay [9] it was -3.15 (inactive); in [10], -0.32. Moreover, the composite z-score in assay [2] was -0.242.
For the compound `CC(CO)N1C(=O)[C@@H]2[C@H]3C(=O)OCC=C[C@H]3OC23C=CCN(Cc2ccccc2)C(=O)[C@@H]13` (stereo not given in full), the z-score in [1] is 2.36 (inactive); in assay [3], 0.116 (inactive); in [4] it was -1.05 (inactive); in [5] it was -0.355 (inactive); in assay [6], -1.39 (inactive); in [7], 0.473. Also, the values for the z-score in assay [8], in assay [9] and in [10] were 0.991 (inactive), 0.662 (inactive) and 1.49, respectively. For the same compound, in assay [2], the composite z-score is -0.191.
As for `COc1ccc([Si](C)(C)[C@@H]2[C@@H](CC(=O)N(CCO)Cc3ccccc3)O[C@]3(C(=O)N(Cc4cccc(N5C(=O)c6cccc7cccc5c67)c4)c4ccccc43)[C@H]2C)cc1`, the z-score is 2.02 (inactive) in assay [1]; 4.59 (inactive) in assay [3]; 0.343 (inactive) in assay [4]; -0.667 (inactive) in assay [5]; -0.526 (inactive) in [6]; 1.92 in [7]. Besides, the z-score in [8] is 1.09 (inactive); in assay [9] it was 1.09 (inactive); in assay [10], 3. In addition, the composite z-score in assay [2] amounted to 0.287.
Take `COC(=O)[C@@]1(Cc2ccc(F)cc2)[C@H]2c3cc(C(=O)N(C)C)n(Cc4cc(F)cc5c4OCOC5)c3C[C@H]2CN1C(=O)c1ccccc1`: the z-score is -0.62 (inactive) in assay [1]; 5.56 (inactive) in assay [3]; 0.0161 (inactive) in [4]; 0.366 (inactive) in [5]; -1.27 (inactive) in [6]; 1.16 in assay [7]. Besides, the z-score in assay [8] was -0.508 (inactive); in [9], 0.966 (inactive); in assay [10], -3.94. This compound displayed a composite z-score in assay [2] of 0.487.
`CC(C)(C)N1CC=CC23O[C@@H]4C=CCCOC(=O)C4[C@H]2C(=O)N(CCO)[C@@H]3C1=O` (stereo not given in full): the z-score in [1] is 0.209 (inactive); in [3], 0.901 (inactive); in assay [4], 0.884 (inactive); in [5], 1.28 (inactive); in assay [6] it was 0.6 (inactive); in [7] it was 0.461. The figures for the z-score in [8], in assay [9] and in [10] were 1.31 (inactive), 0.696 (inactive) and 1.23, respectively. The composite z-score in assay [2] was -0.0823.
Turning to `CC=CC(O)C1C=CC2C(=O)N(c3ccccc3)C(=O)C2N1Nc1ccccc1F` (stereo not given), the z-score in [1] is -0.857 (inactive); in assay [3], 4.36 (inactive); in assay [4] it was 1.24 (inactive); in [5] it was 0.164 (inactive); in assay [6], 0.512 (inactive); in assay [7], -0.819. The z-score in [8] is -1.11 (inactive); in assay [9] it was -2.88 (inactive); in [10] it was -2. Further, in [2], the composite z-score was 0.762.
`Cc1ccc(S[C@]2(C(=O)O)CC(=O)N(Cc3cc(C(F)(F)F)cc(C(F)(F)F)c3)[C@@H]2c2ccc(CO)cc2)cc1`: the z-score in [1] was -1.21 (inactive); in assay [3], 2.76 (inactive); in assay [4], 1.01 (inactive); in assay [5], 1.44 (inactive); in assay [6] it was 0.769 (inactive); in assay [7], -0.482. In addition, the z-score was 0.86 (inactive) in [8], -0.271 (inactive) in assay [9] and 0.0502 in assay [10]. The composite z-score in assay [2] was -0.239.
